# PLCb3 inh: human PLC-beta3 inhibitors, primary screen, biochemical, fluorescence | inhibition, % at 12.2 µM | hit rate 0.18% among 370,000 | 1-phosphatidylinositol 4,5-bisphosphate phosphodiesterase beta-3 (Homo sapiens), Q01970 | Purified PLC-beta3, fluorogenic substrate; in the data active means inhibition above about 11%;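 further: 0% = median of compound wells on plate and 100% = full blocker control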
# KLK7 zymogen act: proKLK7 zymogen activators, primary screen, biochemical, fluorescence intensity; activation, % at 7 µM; purified proKLK7, EDANS-DABCYL substrate fluorescence; 100% is mature enzyme control, 0% vehicle; hit rate 0.9% among 370,000; Kallikrein-7 (Homo sapiens), P49862;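 active means activation above the mean of all tested compounds plus 3 SD, computed per campaign excluding outliers beyond control limits, cut at about 13% in these data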
# HGIII-sPLA2 inh: human group III sPLA2 inhibitors, primary screen, biochemical, QFRET, BODIPY PC-A2 liposome substrate; Group 3 secretory phospholipase A2 (Homo sapiens), Q9NZ20; QFRET BODIPY PC-A2 liposome hydrolysis, fluorescence; hit rate 0.56% among 370,000; AID 743126, 2013; inhibition, % at 12.2 µM;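 active means inhibition above mean plus 3 SD of compounds lying within the high and low control bounds, cut at about 19% in these data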;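 further: 0% = median of test compound wells and 100% = no enzyme DMSO wells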
# ADAM10 inh: human ADAM10 inhibitors, primary screen, biochemical, QFRET, HTS; hit rate 0.62% among 370,000; inhibition, % at 7 µM; recombinant ADAM10, EDANS/DABCYL FRET peptide cleavage, 3 h; AID 720582, 2013;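 active means inhibition above a per-campaign cutoff equal to the mean of compounds falling between control-based bounds plus 3 SD, cut at about 20% in these data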;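 further: 0% = DMSO wells while the 100% control is not disclosed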
# Target sequence (O14672 214-748 limits assumed): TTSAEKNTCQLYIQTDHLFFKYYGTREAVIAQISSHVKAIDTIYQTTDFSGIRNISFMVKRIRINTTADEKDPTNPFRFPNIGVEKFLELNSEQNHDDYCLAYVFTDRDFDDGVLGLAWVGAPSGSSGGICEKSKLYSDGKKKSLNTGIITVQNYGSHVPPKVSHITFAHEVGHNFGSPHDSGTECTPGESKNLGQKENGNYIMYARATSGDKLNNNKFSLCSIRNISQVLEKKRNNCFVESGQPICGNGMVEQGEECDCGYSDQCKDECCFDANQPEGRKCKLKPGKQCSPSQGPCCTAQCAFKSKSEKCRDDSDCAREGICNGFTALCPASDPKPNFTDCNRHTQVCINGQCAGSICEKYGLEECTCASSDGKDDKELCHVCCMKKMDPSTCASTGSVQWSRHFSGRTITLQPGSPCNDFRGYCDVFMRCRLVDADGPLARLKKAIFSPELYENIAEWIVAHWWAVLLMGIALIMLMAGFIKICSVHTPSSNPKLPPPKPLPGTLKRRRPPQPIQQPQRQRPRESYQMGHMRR
# PLC-gamma1 inh: PLC-gamma1 enzyme inhibitors, primary screen, biochemical, fluorescence, purified enzyme. 1-phosphatidylinositol 4,5-bisphosphate phosphodiesterase gamma-1 (Homo sapiens), P19174. fluorogenic substrate. inhibition, % at 12.2 µM. hit rate 0.84% among 370,000; in the data active means inhibition above about 9.5%
# ADAM17 inh: ADAM17 inhibitors, primary screen, biochemical, QFRET | hit rate 0.83% among 370,000 | Disintegrin and metalloproteinase domain-containing protein 17 (Homo sapiens), P78536 | recombinant ADAM17, EDANS/DABCYL FRET peptide cleavage | AID 720648, 2013 | inhibition, % at 6.95 µM;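 active means inhibition above the mean of compounds lying between control limits plus 3 SD, set per campaign, cut at about 8.5% in these data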;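 further: 0% = DMSO-only wells as the low control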
# sPLA2 confirm: human group III sPLA2 inhibitors, confirmation, biochemical, QFRET, triplicate. shares compounds with HGIII-sPLA2 inh. AID 743280, 2014. recombinant hGIII-sPLA2, BODIPY PC-A2 QFRET fluorescence. hit rate 34% among 2,000. inhibition, % at 12.2 µM;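 active means mean inhibition across triplicates above the hit cutoff set in the earlier primary screen, cut at about 19% in these data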;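 further: 0% = enzyme with DMSO and 100% = DMSO wells lacking enzyme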
# BODIPY interf: 535nm fluorescence optical interference, confirmation, artefact control for HGIII-sPLA2 inhibitor project, biochemical, QFRET; shares compounds with HGIII-sPLA2 inh; BODIPY FL product fluorescence interference; inhibition, % at 12.2 µM; hit rate 8.5% among 2,000; AID 743282, 2014;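 active means average inhibition above the solvent-only control mean plus 3 SD, cut at about 6% in these data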;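 further: 0% = DMSO with substrate plus product and 100% = DMSO with substrate alone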
# BODIPY interf DR: 535nm fluorescence optical interference, dose response, artefact control for HGIII-sPLA2 inhibitor project, biochemical, QFRET; shares compounds with HGIII-sPLA2 inh; BODIPY FL product fluorescence interference, cell-free; 240 tested, under 10 active; IC50, µM;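 active means IC50 at or below 10 µM; inactive means IC50 above 10 µM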
# Starred values were filed as active, the others as inactive; i = inactive; / = no result given. This is a sample that favours compounds with a hit; in the whole collection about 3.4% have one here.
SMILES,PLCb3 inh,KLK7 zymogen act,HGIII-sPLA2 inh,ADAM10 inh,PLC-gamma1 inh,ADAM17 inh,sPLA2 confirm,BODIPY interf,others
COc1ccccc1C(=O)NC1CCCCN(Cc2ccc(C)cc2)C1=O (configuration not stated),1,-1,0,3,-1,0,/,/,
COC(=O)[C@]1(CNC(=O)Nc2ccc(C)c(Cl)c2)CC(=O)N(C)[C@@H]1c1ccccc1,4,0,-15,4,4,1,/,/,
COc1cc(NS(=O)(=O)c2ccc(NC(=O)/C(=C/c3ccccc3Cl)NC(=O)c3ccccc3)cc2)nc(OC)n1,1,0,-42,8,0,4,/,/,
O=C(c1ccc(Oc2ccc(C(F)(F)F)cc2[N+](=O)[O-])cc1)N1CCOCC1,1,0,-6,2,2,1,/,/,
CC1CCCN(C(C(=O)NC2CCCCC2)c2cc3c(cc2[N+](=O)[O-])OCO3)C1 (configuration not stated),-14,0,20*,-41,-9,-14,2,-16,
NC(=S)N/N=C1\CCSc2ccc(Cl)cc21,-36,-8,30*,-24,-8,-14,15,-6,
NC(=O)c1cc([N+](=O)[O-])ccc1NCc1cnccn1,7,0,20*,10,7,7,-6,-4,
COc1ccc(CNc2cc([N+](=O)[O-])ccc2OC)cc1,-4,-1,2,7,0,3,/,/,
CN(Cc1ccccc1F)C(=O)C1CCC(CNS(=O)(=O)c2cccc3cccnc23)CC1 (configuration not stated),-5,0,-11,-14,-2,-1,/,/,
O=C(Nc1cccc(NC(=O)C2CCCO2)c1)C1CCCO1 (configuration not stated),-7,0,1,-9,-3,-2,/,/,
CCn1cc(C(=O)N2CCN(c3ccc(F)cc3)CC2)c(=O)c2ccc(C)nc21,1,-1,-4,0,-1,1,/,/,
O=C(NC(=S)N(CC1CCC1)CC1CCCO1)c1cccc([N+](=O)[O-])c1 (configuration not stated),-5,1,20*,-6,1,-1,20*,-3,
CCOC(=O)[C@]12CCCC=C1N(CCCOC)C(=O)[C@@H]2CC(=O)NCC12CC3CC(CC(C3)C1)C2,3,0,-7,2,-1,-2,/,/,
CC(C)c1cc(=O)oc2c3c4c(cc12)CCCN4CCC3,i,-15,6,i,i,-403,/,/,
Cc1ccccc1NC(=O)c1c(C)cc(=O)oc1C,6,0,23*,1,-4,-12,-2,-6,
Nc1ccc2c(c1)C(=O)c1cc([N+](=O)[O-])ccc1-2,0,0,29*,-4,1,-3,8,4,
CN1/C(=C\C(=O)Nc2ccc(F)cc2)C(C)(C)c2ccccc21,0,-1,31*,8,-2,4,28*,3,BODIPY interf DR=>122
O=C(Nc1nc(-c2ccccn2)cs1)c1ccco1,-43,-1,20*,-25,-28,-11,2,-1,
CCOc1ccc2c(c1)-c1c(ssc1=S)C(C)(C)N2C(=O)c1ccco1,4,1,21*,11,6,8,36*,1,BODIPY interf DR=>122
COc1ccccc1CCNC(=O)c1cc(-c2ccccn2)nc2ccccc12,-4,0,20*,-5,1,-3,-7,-22,
O=c1nc(-c2ccccc2)c2ccccc2[nH]1,-240,9,0,-157,-200,-54,/,/,
C[C@@H]1[C@@H](O)C[C@@]2(C[C@H](O)c3cc(Cl)ccc3O2)O[C@H]1c1ccccc1Cl,-3,0,-24,6,0,6,/,/,
O=C(COC(=O)CNS(=O)(=O)c1c(Cl)cccc1Cl)Nc1ccccc1Sc1ccccc1,-2,0,-17,8,2,9,/,/,
S=c1nn[nH]c2ccccc12,4,0,23*,-15,8,-1,10,-1,
CN(Cc1ccccc1)C(=O)OCc1cn(Cc2ccccc2F)nn1,0,1,-1,-1,-2,1,/,/,
SMILES,PLCb3 inh,KLK7 zymogen act,HGIII-sPLA2 inh,ADAM10 inh,PLC-gamma1 inh,ADAM17 inh,sPLA2 confirm,BODIPY interf,others
CCOC(=O)Nc1ccc2c(c1)N(CCCN(C)C)c1ccccc1CC2,-6,1,5,-5,7,1,/,/,
Clc1ncnc2scc(-c3ccc(Br)cc3)c12,4,-1,19*,4,3,-4,2,-5,
S=c1[nH]nc(-c2ccccn2)n1/N=C/c1cccc2ccccc12,-2,0,21*,-2,3,2,27*,5,
CC(C)(C)c1ccc(-c2nnc3n2N=C(c2ccc(Cl)cc2)CS3)cc1,-1,0,3,-4,0,-2,/,/,
COc1ccc(-n2c(-c3ccc(Cl)cc3)c[nH]c2=S)cc1,-4,0,22*,8,1,5,29*,2,
COc1ccccc1OCc1ccc(C(=O)N2N=C(C(F)F)CC2(O)C(F)F)o1 (configuration not stated),-26,0,-13,-8,-25,-6,/,/,
CC(C)n1c(=S)[nH]c2scc(-c3cccs3)c2c1=O,-13,0,23*,10,-3,4,48*,9.6*,
O=C(NNc1nc(-c2ccccc2)cs1)c1cccs1,-13,0,33*,6,0,0,49*,11*,
O=C(Nc1csnn1)c1csnn1,-8,0,20*,-15,-1,-4,2,-6,
O=c1[nH]nc(SCCS(=O)(=O)c2ccc(F)cc2)n1-c1ccc2c(c1)OCCO2,-6,0,21*,-5,3,-1,5,-9,
